Experimental data taken from PubChem BioAssay (NCATS).
Records with an inconclusive call do not appear. Values without a mark were called inactive. The source made the active and inactive calls. Calls follow the shape of the dose curve; as a rule, active = well fitted cell-killing curve with a large enough effect; inconclusive = small, poorly fitted or top-dose-only effect, or effect the other way; inactive = no such curve, though single readings can be large or run the other way.

Assays:
[1] = Viability qHTS for spleen associated tyrosine kinase inhibitor (SYKi) naive MV4-11 cells (AID 1963823); also: nearly all actives have a fitted effect of over 40% in size
Summary of the method: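 qHTS, SYK inhibitor-naive MV4-11; 500 cells/well; 72 hr compound exposure, 37 C; CellTiter-Glo added, 10 min RT; luminescence read.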

[2] = Viability qHTS for spleen associated tyrosine kinase inhibitor (SYKi) drug resistant MV4-11 cells (AID 1963824); also: nearly all actives have a fitted effect of over 35% in size
Summary of the method: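 SYK inhibitor-resistant MV4-11 AML cells, 500 per well, added to predispensed compounds and incubated 72 hr at 37 C, 5% CO2. Viability measured by CellTiter-Glo luminescence after 10 min at room temperature.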
Potency is read from the fitted curve at half-maximal effect.

| Structure (SMILES) | Potency [1] | Potency [2] | viability (% of control) [1] | viability, % of control [2] |
| --- | --- | --- | --- | --- |
| OC[C@H]1O[C@@H](n2cnc3c(NCc4ccc(O)cc4)ncnc32)[C@H](O)[C@@H]1O | 1.03 µM (active) | 0.731 µM (active) |  |  |
| Cc1cncc2cccc(S(=O)(=O)N3CCCNC[C@@H]3C)c12 | 3.66 µM (active) | 9.2 µM (active) |  |  |
| CC(=C\C(C)O)/C=C(\C)C(=O)CC1CC(CC(N)=O)CC(=O)O1 (stereo not drawn) | inactive | inactive |  |  |
| COC(=O)C1=CO[C@@H](O[C@@H]2O[C@H](CO)[C@@H](O)[C@H](O)[C@H]2O)[C@@H]2[C@@](C)(O)[C@@H](OC(=O)/C=C/c3ccc(O)cc3)C[C@]12O | inactive | inactive |  |  |
| Cn1ncc(Cl)c1-c1cc(C(=O)N[C@H](CN)Cc2ccc(F)c(F)c2)oc1Cl | 2.59 µM (active) | 8.2 µM (active) |  |  |
| C[C@@H]1O[C@@H](O[C@H]2[C@H](O)[C@@H](O)[C@H](OC(=O)[C@]34CCC(C)(C)C[C@H]3C3=CCC5[C@@]6(C)CC[C@H](O[C@@H]7O[C@H](C(=O)O)[C@@H](O)[C@H](O)[C@H]7O)C(C)(C)C6CC[C@@]5(C)[C@]3(C)CC4)O[C@@H]2CO)[C@H](O)[C@H](O)[C@H]1O (stereo partly drawn) |  |  | 72.1% [at 9.25 µM] | 75.6% [at 9.25 µM] |
| Cc1c(C(=O)NCc2cccnc2)nn(-c2ccc(Cl)cc2Cl)c1-c1ccc(Cl)cc1 | inactive | inactive |  |  |
| CCC(C)/C=C(C)/C=C/C1=CC2=C(Cl)C(=O)C(C)(OC(C)=O)C(=O)C2(O)C(OC)O1 (stereo not drawn) | 11.2 µM (active) | 7.96 µM (active) |  |  |
| O=C(O)CCc1c(C(=O)O)[nH]c2cc(Cl)cc(Cl)c12 | inactive | inactive |  |  |
